Our source for the growth values is PubChem BioAssay (NCI).

Compounds without any hit were thinned out: in the full panel of roughly 83,000, 20% have a hit.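 Single-concentration screen, 48 h exposure, 96-well plates. Endpoint: percent growth. Below 10 = active.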 A number with no mark means an inactive call. Activity calls are given as the source filed them.

This assay concerns SNB-75 CNS. Nature of the assay: NCI-60 one-dose screen, 48 h (100 = growth as untreated, 0 = no growth, -100 = all killed). The following applies: 10 µM unless noted.
In the case of `Cn1cc(-c2csc(-c3ccc(Cl)cc3)n2)c2cccnc21`, the growth is -82.5% [100 µM] (active).
To `COc1cc(-c2nc(SCCC(C)C)nc(Nc3ccccc3Cl)c2C#N)cc(OC)c1OC` belongs 89.3%; to `CCn1c(=S)[nH]c2c(=O)n(C)c(=O)n(C)c21`, 96.2%; to `c1ccc(CNc2c3ccccc3nc3ccccc23)cc1`, 64.4%.
To `COCCn1c(-c2csc(-c3cn(C)c4ccc(OC)cc34)n2)cc2cccnc21` belongs 72.4%; to `CCOC(=O)CSc1ncnc2c1c(-c1ccccc1)c(-c1ccccc1)n2-c1ccc(C)cc1`, 87.8%; to `COc1cc2oc(-c3cccc(NC(=O)c4cccc(Br)c4)c3)cc(=O)c2c(OC)c1OC`, 62.6%.
Under `Cc1ccc(Cl)cc1Nc1nc(C(F)(F)F)ccc1C(=O)N/N=C/c1cccnc1` stands 52%; under `Cn1c(=O)c2c(nc(NC3=NS(=O)(=O)c4ccccc43)n2CC(=O)N2CCc3ccccc32)n(C)c1=O`, 94.9%.
With `Cc1cccc(Cl)c1NC(=O)c1ccc2nc(NC(=O)NCCN(C)C)sc2c1`, the growth was 23.7%.
On to `CCOC(=O)c1c(C)nc2c(c1N)CC(=O)N2Cc1cc(F)cc(Cl)c1`, for which the growth was 71.6%.
Under `COC(C(=O)[C@@H](O)[C@@H](C)O)[C@@H]1Cc2cc3cc(O[C@H]4C[C@@H](O[C@H]5C[C@@H](O)[C@H](O)C(C)O5)[C@H](O)C(C)O4)cc(O)c3c(O)c2C(=O)[C@H]1O[C@H]1C[C@@H](O[C@H]2C[C@@H](O[C@H]3C[C@@H](OC)[C@H](O)C(C)O3)[C@@H](O)C(C)O2)[C@H](O)C(C)O1` (some centres not stated) stands 35.7%.
